Tests used:
U-2932 [1] = assay: growth inhibition by drug alone (1 - RLU/untreated control) (fraction); higher = stronger inhibition; conditions: 177Lu-lilotomab satetraxetan 0 ug/ml
How it was run: (§1)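 Growth inhibition was calculated from RealTime-Glo RLU against untreated no-drug wells. Values equal 1 − RLU/mean of 48 untreated no-drug wells per plate, read daily from day 3 after 1 h at 37°C. RIVA and U-2932 cells, with or without 18 h pretreatment by a radiolabelled anti-CD37 antibody conjugate (~600 MBq/mg; 0.5 µg/ml RIVA, 1 µg/ml U-2932), were washed and plated at 3,000 cells/well on compound-printed plates at 10/100 nM (RIVA) or 10/1,000 nM (U-2932).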

RIVA [2] = assay: as above; conditions: 177Lu-lilotomab satetraxetan 0 ug/ml
How it was run: as §1

U-2932 [3] = assay: growth inhibition by drug plus 177Lu-lilotomab satetraxetan (1 - RLU/untreated control) (fraction); higher = stronger inhibition; conditions: 177Lu-lilotomab satetraxetan 1 ug/ml
How it was run: as §1

RIVA [4] = assay: as above; conditions: 177Lu-lilotomab satetraxetan 0.5 ug/ml
How it was run: as §1

| SMILES | growth inhibition by drug alone (U-2932 [1]; 10 nM, time (day): 3) | growth inhibition by drug alone (U-2932 [1]; 10 nM, time (day): 4) | growth inhibition by drug alone (U-2932 [1]; 10 nM, time (day): 5) | growth inhibition by drug alone (U-2932 [1]; 10 nM, time (day): 6) | growth inhibition by drug alone (U-2932 [1]; 1000 nM, time (day): 3) | growth inhibition by drug alone (U-2932 [1]; 1000 nM, time (day): 4) | growth inhibition by drug alone (U-2932 [1]; 1000 nM, time (day): 5) | growth inhibition by drug alone (U-2932 [1]; 1000 nM, time (day): 6) | growth inhibition by drug alone (RIVA [2]; 10 nM, time (day): 3) | growth inhibition by drug alone (RIVA [2]; 10 nM, time (day): 4) | growth inhibition by drug alone (RIVA [2]; 10 nM, time (day): 5) | growth inhibition by drug alone (RIVA [2]; 10 nM, time (day): 6) | growth inhibition by drug alone (RIVA [2]; 100 nM, time (day): 3) | growth inhibition by drug alone (RIVA [2]; 100 nM, time (day): 4) | growth inhibition by drug alone (RIVA [2]; 100 nM, time (day): 5) | growth inhibition by drug alone (RIVA [2]; 100 nM, time (day): 6) | growth inhibition by drug plus 177Lu-lilotomab satetraxetan (U-2932 [3]; 10 nM, time (day): 3) | growth inhibition by drug plus 177Lu-lilotomab satetraxetan (U-2932 [3]; 10 nM, time (day): 4) | growth inhibition by drug plus 177Lu-lilotomab satetraxetan (U-2932 [3]; 10 nM, time (day): 5) | growth inhibition by drug plus 177Lu-lilotomab satetraxetan (U-2932 [3]; 10 nM, time (day): 6) | growth inhibition by drug plus 177Lu-lilotomab satetraxetan (U-2932 [3]; 1000 nM, time (day): 3) | growth inhibition by drug plus 177Lu-lilotomab satetraxetan (U-2932 [3]; 1000 nM, time (day): 4) | growth inhibition by drug plus 177Lu-lilotomab satetraxetan (U-2932 [3]; 1000 nM, time (day): 5) | growth inhibition by drug plus 177Lu-lilotomab satetraxetan (U-2932 [3]; 1000 nM, time (day): 6) | growth inhibition by drug plus 177Lu-lilotomab satetraxetan (RIVA [4]; 10 nM, time (day): 3) | growth inhibition by drug plus 177Lu-lilotomab satetraxetan (RIVA [4]; 10 nM, time (day): 4) | growth inhibition by drug plus 177Lu-lilotomab satetraxetan (RIVA [4]; 10 nM, time (day): 5) | growth inhibition by drug plus 177Lu-lilotomab satetraxetan (RIVA [4]; 10 nM, time (day): 6) | growth inhibition by drug plus 177Lu-lilotomab satetraxetan (RIVA [4]; 100 nM, time (day): 3) | growth inhibition by drug plus 177Lu-lilotomab satetraxetan (RIVA [4]; 100 nM, time (day): 4) | growth inhibition by drug plus 177Lu-lilotomab satetraxetan (RIVA [4]; 100 nM, time (day): 5) | growth inhibition by drug plus 177Lu-lilotomab satetraxetan (RIVA [4]; 100 nM, time (day): 6) |
| --- | --- | --- | --- | --- | --- | --- | --- | --- | --- | --- | --- | --- | --- | --- | --- | --- | --- | --- | --- | --- | --- | --- | --- | --- | --- | --- | --- | --- | --- | --- | --- | --- |
| CC#C[C@]1(O)CC[C@H]2[C@@H]3CCC4=CC(=O)CCC4=C3[C@@H](c3ccc(N(C)C)cc3)C[C@@]21C [Mifepristone (Mifeprex)] | -0.0691 | -0.0767 | -0.047 | 0.0535 | -0.0327 | -0.0148 | -0.0455 | 0.0917 | -0.296 | -0.283 | -0.273 | -0.268 | -0.146 | -0.253 | -0.254 | -0.235 | -0.019 | 0.0308 | 0.0649 | 0.159 | -0.0642 | -0.00915 | 0.0416 | 0.233 | 0.413 | 0.477 | 0.486 | 0.497 | 0.391 | 0.438 | 0.445 | 0.436 |
| COc1ccc(S(=O)(=O)Nc2cccnc2Nc2ccc(O)cc2)cc1 | 0.0231 | -0.0101 | -0.0159 | 0.0329 | 0.889 | 0.918 | 0.932 | 0.948 | -0.0856 | -0.157 | -0.215 | -0.37 | -0.353 | -0.364 | -0.406 | -0.581 | -0.0595 | 0.0116 | 0.0522 | 0.105 | 0.896 | 0.923 | 0.934 | 0.956 | 0.454 | 0.511 | 0.525 | 0.533 | 0.416 | 0.502 | 0.51 | 0.5 |
| Nc1ccccc1NC(=O)c1ccc(CNC(=O)OCc2cccnc2)cc1 [Entinostat (MS-275, SNDX-275)] | 0.036 | 0.00325 | 0.00221 | 0.0268 | 0.833 | 0.861 | 0.874 | 0.887 |  |  |  |  |  |  |  |  | 0.053 | 0.0586 | 0.0668 | 0.217 | 0.855 | 0.89 | 0.908 | 0.928 |  |  |  |  |  |  |  |  |
| Cc1ccc(NC(=O)c2cccc(C(C)(C)C#N)c2)cc1Nc1ccc2ncn(C)c(=O)c2c1 | 0.0487 | 0.00122 | -0.0179 | -0.0294 | 0.157 | 0.159 | 0.087 | 0.137 | -0.0415 | -0.0437 | -0.0355 | -0.0473 | -0.346 | -0.245 | -0.279 | -0.339 | 0.00759 | 0.0624 | 0.11 | 0.17 | 0.173 | 0.189 | 0.164 | 0.263 | 0.556 | 0.622 | 0.643 | 0.651 | 0.432 | 0.547 | 0.564 | 0.563 |

From the supplement of paper PMC6897291
